Assay outcomes: PubChem BioAssay, National Center for Advancing Translational Sciences (NCATS)
HP1b chromo inh – blocks HP1-beta chromodomain binding to methylated histone tails. P83916. AlphaScreen HP1-beta / biotin-H3K9me3 peptide binding. Potency, µM (highest dose often 114 µM), usual class: inhibitors. 390,000 compounds, 0.56% hits. AID 540317; further: nearly all actives have a fitted effect of over 70% in size
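AlphaScreen: HP1-beta (50 nM) preformed 30 min with biotin-H3(1-18)K9me3 peptide (50 nM) in PBS pH 7.4, 0.01% Tween-20. Compound added for 30 min at RT, then streptavidin donor/nickel chelate acceptor beads (10 ug/mL) for 30 min.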
L3MBTL1 inh – L3MBTL1 (human) inhibition; Q9Y468; AlphaScreen L3MBTL1–H3K9me1 peptide binding; Potency, µM (highest dose often 57.1 µM), hits mostly inhibitors; 230,000 compounds, 0.66% hits; further: nearly all actives have a fitted effect of over 60% in size
Target sequence (Q9Y468 whole entry, looked up): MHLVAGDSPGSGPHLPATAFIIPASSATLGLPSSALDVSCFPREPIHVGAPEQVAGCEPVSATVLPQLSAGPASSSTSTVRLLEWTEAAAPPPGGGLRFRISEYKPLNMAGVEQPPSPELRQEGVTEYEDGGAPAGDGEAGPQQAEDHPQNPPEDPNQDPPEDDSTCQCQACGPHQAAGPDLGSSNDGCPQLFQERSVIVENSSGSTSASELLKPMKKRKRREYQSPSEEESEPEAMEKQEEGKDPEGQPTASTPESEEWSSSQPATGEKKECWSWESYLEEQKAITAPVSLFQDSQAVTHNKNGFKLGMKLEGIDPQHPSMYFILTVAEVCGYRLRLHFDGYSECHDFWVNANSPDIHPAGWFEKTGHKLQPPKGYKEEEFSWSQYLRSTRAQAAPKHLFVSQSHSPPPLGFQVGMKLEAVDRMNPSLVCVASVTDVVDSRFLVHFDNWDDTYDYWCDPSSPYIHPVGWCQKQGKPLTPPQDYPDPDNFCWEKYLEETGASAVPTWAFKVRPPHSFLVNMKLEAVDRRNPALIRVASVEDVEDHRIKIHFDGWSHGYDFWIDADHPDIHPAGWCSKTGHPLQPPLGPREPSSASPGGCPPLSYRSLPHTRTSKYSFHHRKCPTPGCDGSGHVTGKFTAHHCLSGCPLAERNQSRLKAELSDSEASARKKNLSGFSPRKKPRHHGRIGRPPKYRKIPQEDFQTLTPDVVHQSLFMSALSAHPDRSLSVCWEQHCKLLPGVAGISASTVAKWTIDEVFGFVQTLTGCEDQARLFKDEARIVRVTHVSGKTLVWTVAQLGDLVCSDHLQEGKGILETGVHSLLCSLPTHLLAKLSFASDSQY
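L3MBTL1 (50 nM) pre-complexed 30 min with biotinylated H3(1-15)K9me1 peptide (75 nM), then compounds added for 30 min at room temperature; AlphaScreen streptavidin donor/nickel chelate acceptor beads (10 ug/mL final) read after 30 min dark incubation.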
BAZ2B block – inhibitors of human BAZ2B bromodomain; Potency, µM (top dose mostly 114 µM), hits mostly inhibitors; AID 504333; AlphaScreen BAZ2B-H3K14Ac peptide displacement; 360,000 compounds, 4.4% hits; further: nearly all actives have a fitted effect of over 60% in size
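AlphaScreen displacement: compounds (up to 110uM) incubated 30 min at room temperature with a preformed 50 nM BAZ2B/50 nM biotinylated H3K14Ac peptide complex in PBS pH 7.4 with Tween-20. Donor and acceptor beads at 10 ug/mL final added, 20 min light-protected before reading.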
JMJD2E inh – JMJD2E (human) inhibition. JMJD2E catalytic domain, FDH-coupled NADH fluorescence (FDH is formaldehyde dehydrogenase). 230,000 compounds, 1.6% hits. Potency, µM (top dose mostly 57.1 µM), actives largely listed as inhibitors. AID 2147. B2RXH2; active means well fitted inhibition curve with a large enough effect, not every such curve was filed as active; inconclusive means small, poorly fitted or top-dose-only effect, or another doubt; inactive means no such curve, though single readings can be large or run the other way; further: nearly all actives have a fitted effect of over 50% in size
PI5P4K alpha inh – blocks human PI5P4K alpha kinase activity; P48426; PI5P4Kalpha enzyme, ADP-Glo luminescence, 60 min; hits give low values; max response, %; 330,000 compounds, 1.2% hits; AID 652105; active means max response of -50% or lower; inconclusive means between -30% and -50%; inactive means -30% or higher; further: value at the top dose of about 77 µM
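ADP-Glo luminescence end-point after a 60 min room-temperature kinase reaction. PI5P4Kalpha and substrate in HEPES pH 7.4 buffer with EGTA, 0.1% CHAPS and 5% DMSO; ATP at 5 microM final.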
JMJD2A Tudor inh – blocks the human JMJD2A Tudor domain | O75164 | AlphaScreen JMJD2A-Tudor / H3K4me3 peptide binding | Potency, µM (titrated, usually from 114 µM), actives largely listed as inhibitors | 390,000 compounds, 4.4% hits | AID 504339; further: nearly all actives have a fitted effect of over 50% in size
Large screens that a line does not name were inactive; ! = repeats disagree. Most compounds without a hit are left out; they make up all but 5.7% or so of the library. Unless noted, the call rests on the fitted dose curve; in most records, active means well fitted inhibition curve with a large enough effect; inconclusive means small, poorly fitted or top-dose-only effect; inactive means no such curve, though single readings can be large or run the other way.

Cc1ccc(-c2csc(N3CCN(CCCn4c(-c5ccncc5)nc5ccccc54)CC3)n2)cc1	HP1b chromo inh inconclusive, BAZ2B block inconclusive, JMJD2A Tudor inh inconclusive (no result: JMJD2E inh)
O=C(O)CNCC1COc2ccccc2O1 (stereo unspecified)	BAZ2B block inconclusive, JMJD2A Tudor inh 4µM (no result: PI5P4K alpha inh)
Cc1ccccc1OCCCCN1CCCCC1	none (no result: JMJD2E inh)
CCn1cnc2c1c(=O)n(Cc1cccc(Br)c1)c(=O)n2Cc1ccccc1	JMJD2A Tudor inh 71µM (no result: L3MBTL1 inh, JMJD2E inh)
Nc1nnc(CC(=O)N/N=C/c2cc([N+](=O)[O-])cc(Br)c2O)s1	L3MBTL1 inh inconclusive, BAZ2B block 50µM, JMJD2E inh 11µM, PI5P4K alpha inh inconclusive, JMJD2A Tudor inh 79µM
COc1cc(NC(=O)C2CCN(c3nc4ccccc4nc3C(F)(F)F)CC2)cc(OC)c1	none (no result: L3MBTL1 inh, JMJD2E inh, PI5P4K alpha inh)
CC(=O)c1cc(-c2ccccc2)n(CCC(=O)Nc2ccc(C)cc2C)c1C	none (no result: L3MBTL1 inh, JMJD2E inh, PI5P4K alpha inh)
CN(CCO)c1cc(Sc2nc3ccccc3s2)c2nonc2c1[N+](=O)[O-]	HP1b chromo inh inconclusive, JMJD2A Tudor inh 22µM (no result: PI5P4K alpha inh)
Fc1ccccc1N1CCN(C(c2ccccn2)c2nnnn2C2CCCCC2)CC1 (stereo unspecified)	BAZ2B block 79µM (no result: PI5P4K alpha inh)
Clc1cccc(CN2CCC(Cc3ccccc3)CC2)c1	HP1b chromo inh inconclusive, BAZ2B block 50µM, JMJD2E inh inconclusive, JMJD2A Tudor inh 3.2µM (no result: PI5P4K alpha inh)
CC(C)CN(CC(C)C)C(=O)CC(=O)NC(=O)c1ccc(Cl)cc1	BAZ2B block 89µM
N#CCC(=O)Nc1ccc(C(=O)OCC(=O)Nc2ccc3ccccc3c2)cc1	PI5P4K alpha inh -51 (no result: JMJD2E inh)
O=C(CSc1ncc(-c2ccc(F)cc2)n1Cc1ccco1)Nc1ccc2c(c1)OCO2	BAZ2B block 11.2µM, JMJD2A Tudor inh 44.7µM (no result: L3MBTL1 inh)
CC(=O)NCCCc1ccc(C(=O)COC(=O)CNC(=O)c2ccc3ccccc3c2)cc1	none (no result: L3MBTL1 inh, BAZ2B block, JMJD2E inh, PI5P4K alpha inh)
O=C(NCc1ccco1)c1cccc2c1C(=O)c1ccc(N3CCC(Cc4ccccc4)CC3)cc1S2(=O)=O	none (no result: BAZ2B block, JMJD2E inh)
CN(CCC#N)C(=O)CC(Cc1ccccc1)C1CCOC(C)(C)C1 (stereo unspecified)	none
Cc1ccc2c(c1)nnn2C1CCN(S(=O)(=O)c2ccc(C(=O)O)cc2)CC1	none
COc1ccc2c(c1)c1c(c(=O)n(-c3ccccc3)c(=O)n1CC(=O)Nc1ccc(C)c(C)c1)n2C	none (no result: L3MBTL1 inh, JMJD2E inh, PI5P4K alpha inh)
CCOC(=O)N/N=C/C=C/c1ccccc1[N+](=O)[O-]	JMJD2A Tudor inh inconclusive
Cc1ccc(S(=O)(=O)n2nc(C)c(S(=O)(=O)N3CCOCC3)c2C)cc1	BAZ2B block inconclusive, JMJD2A Tudor inh inconclusive (no result: L3MBTL1 inh, JMJD2E inh)
Cc1ccc(-n2c(SCC(=O)OC(C)C)nnc2-c2cnccn2)cc1	none
COc1ccc(NC(=O)c2sc(=S)[nH]c2N)cc1	BAZ2B block inconclusive, PI5P4K alpha inh inconclusive, JMJD2A Tudor inh 35µM
COc1ccc(-c2nn(-c3ccccc3)cc2/C=C2/SC(=S)N(CCC(=O)O)C2=O)c(C)c1	HP1b chromo inh inconclusive, BAZ2B block 50µM, JMJD2A Tudor inh 25µM (no result: JMJD2E inh)
O=S(=O)(c1ccsc1)N1CCN(c2nc(-c3cccs3)nc3ccccc23)CC1	none (no result: HP1b chromo inh, L3MBTL1 inh, BAZ2B block, JMJD2E inh, PI5P4K alpha inh)
Cc1oc2c(Cl)c(Cl)c(O)c(CN(C)C)c2c1C(=O)c1ccc(Cl)cc1	BAZ2B block 45µM, JMJD2A Tudor inh inconclusive (no result: JMJD2E inh)
Cc1cc(OCCN2CCOCC2)ccc1Cl	HP1b chromo inh inconclusive, BAZ2B block inconclusive (no result: JMJD2E inh)
COc1ccccc1-n1cnc2cc(NCc3ccccc3O)ccc21	HP1b chromo inh inconclusive, L3MBTL1 inh inconclusive, BAZ2B block 35µM, JMJD2E inh inconclusive
O=C(CCCN1C(=O)c2cccc3cccc(c23)C1=O)N1CCN(c2ccc(F)cc2)CC1	none
O=c1[nH]c2ccc(Cl)cc2[nH]1	none (no result: L3MBTL1 inh, BAZ2B block, JMJD2E inh)
COc1ccc(-c2nc3c(c4c2C[C@H](c2ccccc2)OC4)CN(C(=O)N[C@@H](C)c2ccccc2)CC3)c(C)c1	none (no result: HP1b chromo inh, L3MBTL1 inh, BAZ2B block, PI5P4K alpha inh, JMJD2A Tudor inh)
Cc1cccc(Nc2nc(N)nc(CN3CCN(c4ccccc4)CC3)n2)c1	HP1b chromo inh inconclusive, JMJD2A Tudor inh 56µM
C=CCn1c(SCC(=O)N(CC)C2CCS(=O)(=O)C2)nc2cc(C(=O)O)ccc2c1=O (stereo unspecified)	PI5P4K alpha inh -64 (no result: JMJD2E inh)
CN(C)S(=O)(=O)Nc1cc(Cl)cc(Cl)c1	JMJD2A Tudor inh 40µM
c1ccc(Sc2ccncc2)cc1	none (no result: HP1b chromo inh, L3MBTL1 inh, BAZ2B block, JMJD2E inh, JMJD2A Tudor inh)
O=C(CN1CCCCC1)N1CCc2ccccc21	none (no result: JMJD2E inh)
Cc1ccc2occ(CC(=O)N(Cc3ccccc3Cl)C3CCS(=O)(=O)C3)c2c1 (stereo unspecified)	BAZ2B block inconclusive (no result: L3MBTL1 inh, JMJD2E inh, PI5P4K alpha inh)
